Assay outcomes deposited in PubChem BioAssay by several laboratories.
The list is not random: actives were taken first. Their share in the collection is about 3.4%.
sPLA2-III inh = Inhibits HGIII-sPLA2 liposome hydrolysis, primary screen | QFRET BODIPY PC-A2 liposome hydrolysis, fluorescence | 370,000 tested, 0.56% active | inhibition, % at 12.2 µM | AID 743126;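 active = inhibition above mean plus 3 SD of compounds lying within the high and low control bounds, cut at about 19% in these data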;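 note: 0% = median of test compound wells and 100% = no enzyme DMSO wells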
proKLK7 act = activates the human kallikrein-7 zymogen | P49862 | purified proKLK7, EDANS-DABCYL substrate fluorescence; 100% is mature enzyme control, 0% vehicle | activation, % at 7 µM | 370,000 tested, 0.9% active | AID 652039;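 active = activation above the mean of all tested compounds plus 3 SD, computed per campaign excluding outliers beyond control limits, cut at about 13% in these data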
Target sequence (P49862 whole entry, looked up): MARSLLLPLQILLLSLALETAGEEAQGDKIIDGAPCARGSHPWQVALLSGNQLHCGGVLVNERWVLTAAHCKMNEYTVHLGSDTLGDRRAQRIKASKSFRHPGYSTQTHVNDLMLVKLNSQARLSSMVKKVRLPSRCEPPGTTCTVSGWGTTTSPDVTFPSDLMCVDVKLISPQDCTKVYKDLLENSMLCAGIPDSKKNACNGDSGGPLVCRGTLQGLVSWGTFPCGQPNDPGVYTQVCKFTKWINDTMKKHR
CendR NRP1 mod = NRP-1/CendR interaction modulation. AID 602438. FAM-RPARPAR peptide binding to NRP-1, fluorescence polarization. inhibition, % at 25 µM. O14786. 360,000 tested, 0.85% active;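 active = inhibition or corrected inhibition above about 18%, plus a signal ratio from 0.5 to 1.5, limit read from the data, passing the limit was not always enough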
ADAM17 inh = inhibits human ADAM17; recombinant ADAM17, EDANS/DABCYL FRET peptide cleavage; P78536; inhibition, % at 6.95 µM; 370,000 tested, 0.83% active;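 active = inhibition above the mean of compounds lying between control limits plus 3 SD, set per campaign, cut at about 8.5% in these data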;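 note: 0% = DMSO-only wells as the low control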
ADAM10 inh = inhibits human ADAM10; O14672; recombinant ADAM10, EDANS/DABCYL FRET peptide cleavage, 3 h; inhibition, % at 7 µM; 370,000 tested, 0.62% active; AID 720582;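 active = inhibition above a per-campaign cutoff equal to the mean of compounds falling between control-based bounds plus 3 SD, cut at about 20% in these data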;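 note: 0% = DMSO wells while the 100% control is not disclosed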
ADAM10 counter = inhibits human ADAM10 in ADAM17 exosite counter-screen | shares compounds with ADAM17 inh | recombinant ADAM10, EDANS/DABCYL FRET peptide cleavage, 3 h | inhibition, % at 6.95 µM | 2,900 tested, 47% active;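 active = mean inhibition over the triplicate runs exceeds the activity threshold set in the earlier primary screen, cut at about 20% in these data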;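 note: 0% = DMSO wells and 100% = marimastat wells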
ADAM17 confirm = human ADAM17 inhibition, confirmation. shares compounds with ADAM17 inh. recombinant ADAM17, EDANS/DABCYL QFRET peptide cleavage. inhibition, % at 6.95 µM. 2,900 tested, 65% active. AID 743257;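 active = mean inhibition across replicates above the hit cutoff set in the primary screen, cut at about 8.5% in these data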;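 note: 0% = DMSO wells and 100% = marimastat wells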
* = called active by the depositor; nt = no result shown.

SMILES	sPLA2-III inh	proKLK7 act	CendR NRP1 mod	ADAM17 inh	ADAM10 inh	ADAM10 counter	ADAM17 confirm
CC(C)NC(=O)[C@]1(C#N)CC(=O)N(C)[C@@H]1c1ccccc1	5	0	nt	2	2	nt	nt
C/C(CC(=O)Nc1ccc(OCc2ccccc2)cc1)=N\NC(=O)C(=O)Nc1cccc(C)c1	-29	0	-1	11*	12	1	3
COc1ccc(C(=O)NCC2CCN(C(=O)C(=O)c3cc4ccccc4o3)CC2)c(OC)c1	-4	1	nt	-1	-4	nt	nt
Nc1ccc(N=Nc2ccccc2)c2cccnc12	13	0	5	9.5*	16	25*	14*
COc1ccc(C(=O)OCCCN(C)C2CN(Cc3cn(Cc4cccc(F)c4)nn3)S(=O)(=O)C2)cc1OC (centres undefined)	-1	0	nt	-3	-4	nt	nt
O=C(NC(Nc1ncc(S(=O)(=O)c2ccc([N+](=O)[O-])cc2)s1)(C(F)(F)F)C(F)(F)F)c1ccc(Cl)cc1	-38	0	7	12*	7	41*	17*
CC1Sc2ccc(S(=O)(=O)CCC(=O)Nc3ccccc3Cl)cc2NC1=O (centres undefined)	-15	0	11	9.3*	7	-10	1
Cc1cc(NS(=O)(=O)c2ccc(NC(=O)CSc3nnc(-c4cnccn4)n3-c3ccccc3)cc2)nc(C)n1	1	0	nt	-2	2	nt	nt
CCc1nnc(NS(=O)(=O)c2ccc(NC(=O)c3cccc(Br)c3)cc2)s1	-78	0	-5	9.6*	2	0	3
CCOc1ccc(Nc2nc(N)nc(CSC(=S)N3CCN(c4ccccc4)CC3)n2)cc1	-11	-1	-1	0	8	nt	nt
CC(=O)Oc1ccc(N2C(=O)CCC2=O)cc1	3	1	-8	-2	-2	nt	nt
CC(C)(C)OC(=O)/C=C/[C@H](CCCCl)Sc1ccc(C(C)(C)C)cc1	-6	0	nt	7	18	nt	nt
CCN(CC)C(=O)c1nc[nH]c1C(=O)N(CC)CC	6	0	22	9.2*	9	6	4
Cc1ccc(NC(=O)Nn2cnnc2)cc1	-2	1	-4	-6	2	nt	nt
COC(=O)C1=C(C)N(Cc2cccc(C(F)(F)F)c2)C(=NCc2ccccc2C(F)(F)F)NC1c1cccc(F)c1 (centres undefined)	-14	-1	nt	9.6*	15	21*	18*
C=CCn1c(COc2ccccc2)nnc1SCC(=O)c1ccc(-c2ccccc2)cc1	-15	-1	nt	5	-4	nt	nt
COC(=O)C1CN(Cc2ccccc2)CCS(=O)(=O)N1Cc1ccc(OC)cc1 (centres undefined)	0	1	nt	-2	4	nt	nt
CCOc1ccc(Nc2cc(C)nc(N3CCOCC3)n2)cc1	0	0	1	-5	-5	nt	nt
CC(C)(C(=O)N1CCC1(C)C(=O)Nc1ccccc1Br)c1ccccc1 (centres undefined)	1	0	4	11*	11	-2	0
C=CCN=C1NC(c2cccc(Cl)c2)C(C(=O)OC)=C(C)N1Cc1cccc(C(F)(F)F)c1 (centres undefined)	-8	0	nt	10.0*	0	8	8
O=C(CSc1nnc(-c2ccccc2)n1-c1ccc(Cl)cc1)c1ccccc1Br	-28	0	nt	5	10	nt	nt
COC(=O)[C@]12C[C@H](CC(=O)NCc3ccc(C)o3)C(=O)N(CCC3=CCCCC3)C1=C[C@H](COCc1ccccc1)O[C@@H]2C	-16	0	nt	2	10	nt	nt
CCOc1cc(C(=O)Nc2ccc(S(=O)(=O)Nc3nnc(CC)s3)cc2)cc(OCC)c1OCC	-66	0	0	1	7	nt	nt
COc1ccc(-c2cc(-c3n[nH]c(=S)n3-c3cccc4ccccc34)[nH]n2)cc1	-25	0	8	8.7*	19	18	8
COP(=O)(CC(=O)C(Cc1ccccc1)NC(=O)OC(C)(C)C)OC (centres undefined)	-2	0	nt	-5	-3	nt	nt
SMILES	sPLA2-III inh	proKLK7 act	CendR NRP1 mod	ADAM17 inh	ADAM10 inh	ADAM10 counter	ADAM17 confirm
O=C(COc1ccc2c(-c3ccccc3)cc(=O)oc2c1)NCC1CCC(C(=O)O)CC1 (centres undefined)	5	0	-6	-5	-7	nt	nt
CC(c1ccccc1)n1c(SCC(=O)N2CC(=O)Nc3ccccc32)nc2ccccc2c1=O (centres undefined)	-5	1	-9	8.9*	15	37*	16*
O=C1NC(Cc2ccccc2)c2nc3ccc(F)cc3c(=O)n2-c2cc(Cl)ccc21 (centres undefined)	-1	1	nt	13*	6	-6	1
O=C(CCc1ccccc1)N[C@H]1[C@@H](OC(=O)c2ccco2)CCC[C@@]12C(=O)N(Cc1ccccc1)c1ccccc12	9	0	nt	1	6	nt	nt
C[C@H](CO)N1C[C@H](C)[C@@H](CN(C)S(=O)(=O)c2ccc(F)cc2)Oc2c(NC(=O)c3ccncc3)cccc2C1=O	0	-1	0	10*	12	1	4
COc1cccc(CN(C)C(=O)c2cc(COc3ccc(-n4cncn4)cc3)on2)c1	-17	1	0	8.7*	8	3	4
CCC(C)(C)n1nnnc1C(c1ccc(C)cc1)N(Cc1ccco1)Cc1cccs1 (centres undefined)	-4	0	6	9.4*	13	7	5
N#CCC(CNc1ncc(C(F)(F)F)cc1Cl)OC(=O)c1ccc(Cl)cc1 (centres undefined)	0	1	4	8.7*	16	35*	16*
CN(C)S(=O)(=O)c1cccc(NC(=O)c2cccc(S(=O)(=O)N3CCc4ccccc43)c2)c1	-22	-1	12	9.5*	12	41*	22*
COC(=O)[C@@H]1C[C@@]2(O)[C@H](O)[C@H](O)[C@H](O)C[C@H]2N1Cc1ccc(C(F)(F)F)cc1	13	0	27*	10*	1	7	6
CCOc1ccccc1C1c2[nH]c3ccccc3c2C[C@H]2C(=O)N(C3CCN(Cc4ccccc4)CC3)CC(=O)N12 (some centres undefined)	-24	1	4	9.7*	19	27*	14*
C[C@H](CO)N1C[C@H](C)[C@@H](CN(C)Cc2ccncc2)Oc2c(NC(=O)c3ccncc3)cccc2C1=O	6	0	3	-6	1	nt	nt
Nn1c(COc2cccc(Br)c2)nnc1SCC(=O)N1CCc2ccccc2C1	-7	0	-7	12*	10	5	7
O=C(CSc1nc2ccccc2n1Cc1ccccc1)NN=C/C=C/c1ccccc1	-9	-1	nt	5	19	nt	nt
CCCC/C=C1/[C@H](c2ccccc2)N(C)C2=N[C@@H](c3ccccc3)CC(=O)N21	14	nt	nt	0	3	nt	nt
CC(=O)NS(=O)(=O)c1ccc(NC(=O)c2cccc(S(=O)(=O)N3CCc4ccccc43)c2)cc1	-29	-1	-4	1	2	nt	nt
